Values without a mark were called inactive. Inconclusive results are not listed. Where a call stands in place of a potency, no number is given. Activity calls are given as the source filed them. Unless noted, the call rests on the fitted dose curve; in most records, active means well fitted curve in the direction sought with a large enough effect in the repeat runs; inconclusive means weak or mixed curves; inactive means no such curve, though single readings can be large; an effect the other way counts as inactive or inconclusive.
Assays:
[1] = target: Thyrotropin-releasing hormone receptor (Homo sapiens) (UniProt P34981); experiment: qHTS assay to identify small molecule agonists of the thyrotropin-releasing hormone receptor (TRHR) signaling pathway (AID 1346891; calls by dose curve; further: series mostly up to about 58 µM)
In short: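 TRHR-expressing HEK293 cells were plated 18 h at 37 °C/5% CO2, loaded with calcium dye 2 h at 37 °C, then given compound in DMSO; fluorescence was read kinetically for 3 min at 1 s intervals.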

[2] = Human pregnane X receptor (PXR) small molecule agonists, qHTS cell viability counter screen (AID 1346977); further: nearly all actives have a fitted effect of over 50% in size; further: potency means the concentration at half of the fitted maximal effect
In short: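 PXR-Luc HepG2 cells in medium with 5% charcoal-stripped FBS were pre-incubated 5hr, then exposed to compounds for 24hr at 37C. Viability was read in the same wells by CellTiter-Fluor fluorescence, reagent added after 23hr with a 1hr incubation.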

[3] = Caspase-3/7 induction in HepG2 cells by small molecules, qHTS assay (AID 1346978); further: nearly all actives have a fitted effect of over 15% in size; further: potency means the concentration at half of the fitted maximal effect
In short: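 Wild-type HepG2 cells (2,000/well) were settled 5 h at 37 C, 5% CO2, then exposed to compounds in DMSO for 17 h. Caspase-3/7 activity was read by luminescence 30 min after adding Caspase-Glo 3/7 reagent at room temperature.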

[4] = Caspase-3/7 induction in CHO-K1 cells by small molecules, qHTS cell viability counter screen (AID 1346979); further: nearly all actives have a fitted effect of over 35% in size; further: potency means the concentration at half of the fitted maximal effect
In short: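 Wild-type CHO-K1 cells were seeded at 1,500 per well, rested 5hr at 37 C, then exposed to compounds in DMSO. After 16hr, CellTiter-Fluor reagent was added and fluorescence read 1hr later as the viability measure.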

[5] = target: Nuclear receptor subfamily 1 group I member 2 (Homo sapiens) (UniProt O75469); experiment: Human pregnane X receptor (PXR) small molecule agonists, qHTS assay (AID 1346982); further: nearly all actives have a fitted effect of over 35% in size; further: potency means the concentration at half of the fitted maximal effect
In short: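 HepG2 PXR-Luc reporter line, 5% charcoal-stripped FBS; 5 hr pre-incubation, compound (DMSO) 24 hr at 37 C/5% CO2; ONE-Glo 30 min RT; luminescence read-out.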

[6] = target: Cytochrome P450 2D6 (Homo sapiens) (UniProt P10635); experiment: Cytochrome P450 Family 2 Subfamily D Member 6 (CYP2D6) small molecule antagonists: luciferase reporter qHTS assay (AID 1671196); further: nearly all actives have a fitted effect of over 50% in size; further: potency means the concentration at half of the fitted maximal effect
In short: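 Luminogenic proluciferin substrate, CYP2D6 enzyme; 10 min RT preincubation with compound, NADPH regeneration system added, 1 h RT. Stop/detection reagent, 20 min RT, luminescence read (RLU). Signal proportional to CYP activity.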

[7] = target: Cytochrome P450 2C19 (Homo sapiens) (UniProt P33261); experiment: Cytochrome P450 Family 2 Subfamily C Member 19 (CYP2C19) small molecule antagonists: luciferase reporter qHTS assay (AID 1671197); further: nearly all actives have a fitted effect of over 65% in size; further: potency means the concentration at half of the fitted maximal effect
In short: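 Luminescent readout of CYP2C19 activity: luciferin product detected 20 min after adding detection reagent. Before that, compound and enzyme-substrate mix preincubated 10 min at room temperature; NADPH-regenerating system started a 1 h, 37C reaction. Ketoconazole as positive control.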

[8] = target: Cytochrome P450 2C9 (Homo sapiens) (UniProt P11712); experiment: Cytochrome P450 Family 2 Subfamily C Member 9 (CYP2C9) small molecule antagonists: luciferase reporter qHTS assay (AID 1671198); further: nearly all actives have a fitted effect of over 50% in size; further: potency means the concentration at half of the fitted maximal effect
In short: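 CYP2C9 activity was measured with a P450-Glo proluciferin substrate. Enzyme–substrate mix was held with compound for 10 min at room temperature, then NADPH regeneration solution was added for 1 h at 37C. Luciferin product was read as luminescence.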

[9] = target: Cytochrome P450 1A2 (Homo sapiens) (UniProt P05177); experiment: Cytochrome P450 Family 1 Subfamily A Member 2 (CYP1A2) small molecule antagonists: luciferase reporter qHTS assay (AID 1671199); further: nearly all actives have a fitted effect of over 50% in size; further: potency means the concentration at half of the fitted maximal effect
In short: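 Luminescence readout (relative luminescence units) after luciferin detection reagent, 20 min RT. Preceded by 1 h room-temperature CYP1A2 reaction with NADPH regeneration solution following 10 min compound preincubation with enzyme and proluciferin substrate. Furafylline positive control.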

[10] = target: Voltage-gated inwardly rectifying potassium channel KCNH2 (Homo sapiens) (UniProt Q12809); experiment: Human Ether-a-go-go-Related Gene (hERG) channel small molecule antagonists: fluorescence cell-based qHTS assay (AID 1671200)
In short: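 U2OS cells expressing the channel were plated at 1000 cells/well, incubated overnight at 37 C, then loaded with FluxOR II thallium-sensitive dye for 1 h at room temperature in the dark, with a further 10 min at room temperature before stimulation.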

[11] = target: Cytochrome P450 3A4 (Homo sapiens) (UniProt P08684); experiment: Cytochrome P450 Family 3 Subfamily A Member 4 (CYP3A4) small molecule antagonists: luciferase reporter qHTS assay (AID 1671201); further: nearly all actives have a fitted effect of over 50% in size; further: potency means the concentration at half of the fitted maximal effect
In short: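 P450-Glo CYP3A4 system with proluciferin substrate; compounds preincubated 10 min RT with enzyme-substrate mix, then NADPH regeneration added for 1 h RT. Detection reagent 20 min, luminescence read as relative luminescence units.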

[12] = Caspase-3/7 induction in CHO-K1 cells by small molecules, qHTS assay (AID 1346980); further: nearly all actives have a fitted effect of over 15% in size
In short: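 Wild-type cells were seeded at 1,500 per well and settled 5 hr at 37 C, 5% CO2, then exposed to DMSO-dissolved compounds for 17 hr. Caspase-Glo 3/7 reagent was added, and luminescence was read after 30min at room temperature.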

[13] = Caspase-3/7 induction in HepG2 cells by small molecules, qHTS cell viability counter screen (AID 1346981); further: series mostly up to about 92 µM; nearly all actives have a fitted effect of over 30% in size
In short: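 Fluorescence read-out of live-cell protease activity (CellTiter-Fluor) after 1 hr with reagent. This was measured in the same wells as the caspase-3/7 luminescence, on HepG2 cells exposed to DMSO-dissolved compounds for 16 hr at 37 C.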

[14] = target: Nuclear receptor subfamily 1 group I member 2 (Homo sapiens) (UniProt O75469); experiment: CYP3A4 induction through human pregnane X receptor (PXR) by small molecules, qHTS assay (AID 1346984); further: nearly all actives have a fitted effect of over 40% in size; further: potency means the concentration at half of the fitted maximal effect
In short: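 HepG2-derived DPX-2 line carrying PXR plus a CYP3A4-promoter luciferase reporter; cells plated 5 hr, compound-exposed 24 hr at 37C. CYP3A4 activity probed with 3uM (final) Luciferin-IPA for 3hr, then luciferase read after One-Glo.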

[15] = target: Nuclear receptor subfamily 1 group I member 2 (Homo sapiens) (UniProt O75469); experiment: Human pregnane X receptor (PXR) activation by small molecules, qHTS assay (AID 1346985); further: nearly all actives have a fitted effect of over 40% in size; further: potency means the concentration at half of the fitted maximal effect
In short: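 DPX-2 cells (HepG2 co-transfected with a PXR response element and a CYP3A4-promoter luciferase construct) were seeded at 2,000 per well, rested 5 hr at 37C, then exposed to DMSO-dissolved compounds for 24 hr. Activation was read as luciferase luminescence.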

[16] = target: Nuclear receptor subfamily 1 group I member 2 (Rattus norvegicus) (UniProt Q9R1A7); experiment: Rat pregnane X receptor (rPXR) activation by small molecules, qHTS assay (AID 1346983); conditions: rPXR luciferase reporter cells, One-Glo luminescence, 24 h; max activation: hits give high values; further: nearly all actives have a fitted effect of over 20% in size
In short: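 Cell-based rPXR luciferase reporter assay, 2,000 cells per well, rested 5hr at 37 C before compound addition in DMSO, then 24 hr at 37 C. One-Glo reagent was added and luminescence read after 30 min at room temperature.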

Sequence of Nuclear receptor subfamily 1 group I member 2 (Rattus norvegicus) (Q9R1A7 whole entry, looked up): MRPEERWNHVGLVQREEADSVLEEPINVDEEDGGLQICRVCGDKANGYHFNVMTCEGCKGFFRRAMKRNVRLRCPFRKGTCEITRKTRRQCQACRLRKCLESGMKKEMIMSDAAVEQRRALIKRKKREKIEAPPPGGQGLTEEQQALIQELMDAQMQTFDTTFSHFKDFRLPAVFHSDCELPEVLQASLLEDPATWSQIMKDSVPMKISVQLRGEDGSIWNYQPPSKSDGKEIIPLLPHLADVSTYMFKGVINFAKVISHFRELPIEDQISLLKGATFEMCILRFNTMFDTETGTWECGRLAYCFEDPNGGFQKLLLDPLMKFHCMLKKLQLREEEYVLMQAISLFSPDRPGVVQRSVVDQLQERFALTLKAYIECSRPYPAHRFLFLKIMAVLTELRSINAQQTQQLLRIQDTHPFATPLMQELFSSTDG
Sequence of Thyrotropin-releasing hormone receptor (Homo sapiens) (P34981 whole entry, looked up): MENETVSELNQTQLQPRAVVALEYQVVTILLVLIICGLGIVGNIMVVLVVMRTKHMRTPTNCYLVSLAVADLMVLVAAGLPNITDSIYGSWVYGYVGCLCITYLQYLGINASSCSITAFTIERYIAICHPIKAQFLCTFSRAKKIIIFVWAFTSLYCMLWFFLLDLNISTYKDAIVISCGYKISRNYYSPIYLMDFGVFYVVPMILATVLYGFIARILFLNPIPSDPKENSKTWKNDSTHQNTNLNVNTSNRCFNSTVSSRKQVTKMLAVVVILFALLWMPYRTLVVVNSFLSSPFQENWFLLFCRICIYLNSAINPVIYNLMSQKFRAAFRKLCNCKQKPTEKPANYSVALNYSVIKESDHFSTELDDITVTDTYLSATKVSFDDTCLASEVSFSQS
Sequence of Cytochrome P450 1A2 (Homo sapiens) (P05177 whole entry, looked up): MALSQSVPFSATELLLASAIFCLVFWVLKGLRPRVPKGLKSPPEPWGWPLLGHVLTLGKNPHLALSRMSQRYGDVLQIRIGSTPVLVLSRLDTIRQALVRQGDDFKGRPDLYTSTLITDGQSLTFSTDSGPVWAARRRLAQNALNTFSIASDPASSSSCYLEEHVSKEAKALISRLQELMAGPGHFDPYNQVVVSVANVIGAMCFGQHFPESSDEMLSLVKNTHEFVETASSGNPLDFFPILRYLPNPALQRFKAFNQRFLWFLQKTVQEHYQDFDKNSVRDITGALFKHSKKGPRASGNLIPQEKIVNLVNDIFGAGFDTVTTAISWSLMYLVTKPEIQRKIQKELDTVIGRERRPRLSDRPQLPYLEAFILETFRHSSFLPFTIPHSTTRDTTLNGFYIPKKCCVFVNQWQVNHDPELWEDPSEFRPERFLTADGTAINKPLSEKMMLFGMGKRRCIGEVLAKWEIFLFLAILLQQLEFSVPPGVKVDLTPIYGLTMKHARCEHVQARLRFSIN
Sequence of Cytochrome P450 3A4 (Homo sapiens) (P08684 whole entry, looked up): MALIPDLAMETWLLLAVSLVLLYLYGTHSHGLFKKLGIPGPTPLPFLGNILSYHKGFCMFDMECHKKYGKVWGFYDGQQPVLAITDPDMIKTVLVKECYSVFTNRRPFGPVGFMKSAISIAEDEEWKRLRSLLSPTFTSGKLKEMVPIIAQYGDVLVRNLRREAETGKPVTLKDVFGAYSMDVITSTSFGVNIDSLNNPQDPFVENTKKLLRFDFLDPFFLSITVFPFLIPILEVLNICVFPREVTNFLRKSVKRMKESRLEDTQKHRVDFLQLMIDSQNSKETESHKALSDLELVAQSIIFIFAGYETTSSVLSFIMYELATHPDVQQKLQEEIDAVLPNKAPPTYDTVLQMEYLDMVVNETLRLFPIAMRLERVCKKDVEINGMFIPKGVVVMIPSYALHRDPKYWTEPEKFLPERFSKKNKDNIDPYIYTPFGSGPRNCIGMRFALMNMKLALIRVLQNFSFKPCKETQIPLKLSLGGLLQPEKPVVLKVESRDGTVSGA
Sequence of Cytochrome P450 2C19 (Homo sapiens) (P33261 whole entry, looked up): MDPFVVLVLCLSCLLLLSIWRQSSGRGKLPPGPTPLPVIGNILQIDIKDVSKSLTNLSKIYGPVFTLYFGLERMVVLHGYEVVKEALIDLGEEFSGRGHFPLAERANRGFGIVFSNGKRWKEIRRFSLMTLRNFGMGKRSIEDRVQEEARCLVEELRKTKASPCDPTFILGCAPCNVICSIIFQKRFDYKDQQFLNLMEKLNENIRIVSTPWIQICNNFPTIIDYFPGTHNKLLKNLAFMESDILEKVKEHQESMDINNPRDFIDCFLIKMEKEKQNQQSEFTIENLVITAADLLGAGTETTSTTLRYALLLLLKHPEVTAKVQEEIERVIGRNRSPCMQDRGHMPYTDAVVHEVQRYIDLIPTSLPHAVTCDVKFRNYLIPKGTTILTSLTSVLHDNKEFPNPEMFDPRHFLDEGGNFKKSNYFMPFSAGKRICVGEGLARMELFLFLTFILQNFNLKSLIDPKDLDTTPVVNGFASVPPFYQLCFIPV
Sequence of Voltage-gated inwardly rectifying potassium channel KCNH2 (Homo sapiens) (Q12809 whole entry, looked up): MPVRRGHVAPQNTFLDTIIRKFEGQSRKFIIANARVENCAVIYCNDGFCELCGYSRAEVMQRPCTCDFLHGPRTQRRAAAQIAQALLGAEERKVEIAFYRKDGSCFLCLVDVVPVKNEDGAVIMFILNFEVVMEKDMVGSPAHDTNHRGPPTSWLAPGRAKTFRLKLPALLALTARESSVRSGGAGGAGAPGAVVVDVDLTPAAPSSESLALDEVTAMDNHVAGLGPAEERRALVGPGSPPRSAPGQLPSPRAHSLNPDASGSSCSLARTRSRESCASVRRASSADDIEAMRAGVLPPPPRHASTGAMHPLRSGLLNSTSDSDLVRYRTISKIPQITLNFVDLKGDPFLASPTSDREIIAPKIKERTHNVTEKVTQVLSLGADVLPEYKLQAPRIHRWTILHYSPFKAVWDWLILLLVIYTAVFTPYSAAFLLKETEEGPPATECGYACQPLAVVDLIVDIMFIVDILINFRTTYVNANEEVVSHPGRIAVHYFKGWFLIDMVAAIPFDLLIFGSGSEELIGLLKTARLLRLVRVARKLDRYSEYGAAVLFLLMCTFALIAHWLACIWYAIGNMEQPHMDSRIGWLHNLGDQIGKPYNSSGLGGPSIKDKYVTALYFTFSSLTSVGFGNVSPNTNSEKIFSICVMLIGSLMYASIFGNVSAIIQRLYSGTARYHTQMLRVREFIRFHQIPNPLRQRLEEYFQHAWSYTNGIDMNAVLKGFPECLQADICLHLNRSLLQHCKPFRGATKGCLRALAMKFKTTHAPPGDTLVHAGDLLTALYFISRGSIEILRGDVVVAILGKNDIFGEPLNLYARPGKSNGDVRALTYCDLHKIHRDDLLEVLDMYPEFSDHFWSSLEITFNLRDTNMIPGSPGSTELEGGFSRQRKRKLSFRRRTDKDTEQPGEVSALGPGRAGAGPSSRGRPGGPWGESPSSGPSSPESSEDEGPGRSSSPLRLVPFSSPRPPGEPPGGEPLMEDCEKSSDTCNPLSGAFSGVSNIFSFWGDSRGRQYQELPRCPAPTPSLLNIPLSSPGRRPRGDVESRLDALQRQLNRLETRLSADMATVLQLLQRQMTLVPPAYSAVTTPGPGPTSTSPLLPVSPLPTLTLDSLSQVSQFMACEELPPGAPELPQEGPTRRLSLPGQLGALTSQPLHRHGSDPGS
Sequence of Cytochrome P450 2C9 (Homo sapiens) (P11712 whole entry, looked up): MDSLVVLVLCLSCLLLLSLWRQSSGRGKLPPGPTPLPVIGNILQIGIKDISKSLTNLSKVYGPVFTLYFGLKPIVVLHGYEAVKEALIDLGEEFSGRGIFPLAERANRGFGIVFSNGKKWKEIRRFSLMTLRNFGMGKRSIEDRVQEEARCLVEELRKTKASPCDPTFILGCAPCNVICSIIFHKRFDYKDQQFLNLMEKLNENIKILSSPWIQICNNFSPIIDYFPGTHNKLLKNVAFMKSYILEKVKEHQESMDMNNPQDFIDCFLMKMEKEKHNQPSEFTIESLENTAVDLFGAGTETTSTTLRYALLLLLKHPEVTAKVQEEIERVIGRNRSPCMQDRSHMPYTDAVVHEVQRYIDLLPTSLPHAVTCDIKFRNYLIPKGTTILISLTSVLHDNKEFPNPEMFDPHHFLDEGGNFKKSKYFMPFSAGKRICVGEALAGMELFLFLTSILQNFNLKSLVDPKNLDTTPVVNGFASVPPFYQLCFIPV
Sequence of Nuclear receptor subfamily 1 group I member 2 (Homo sapiens) (O75469 whole entry, looked up): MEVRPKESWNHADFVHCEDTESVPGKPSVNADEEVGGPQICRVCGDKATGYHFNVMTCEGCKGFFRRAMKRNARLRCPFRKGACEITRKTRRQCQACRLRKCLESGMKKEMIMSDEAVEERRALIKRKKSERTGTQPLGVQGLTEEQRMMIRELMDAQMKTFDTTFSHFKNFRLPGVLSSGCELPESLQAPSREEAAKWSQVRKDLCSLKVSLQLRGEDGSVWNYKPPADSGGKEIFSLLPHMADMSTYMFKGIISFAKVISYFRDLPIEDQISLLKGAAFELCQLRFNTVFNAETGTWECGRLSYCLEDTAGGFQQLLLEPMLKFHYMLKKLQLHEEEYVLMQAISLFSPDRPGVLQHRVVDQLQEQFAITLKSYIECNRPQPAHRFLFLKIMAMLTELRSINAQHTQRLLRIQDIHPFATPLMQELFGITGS
Sequence of Cytochrome P450 2D6 (Homo sapiens) (P10635 whole entry, looked up): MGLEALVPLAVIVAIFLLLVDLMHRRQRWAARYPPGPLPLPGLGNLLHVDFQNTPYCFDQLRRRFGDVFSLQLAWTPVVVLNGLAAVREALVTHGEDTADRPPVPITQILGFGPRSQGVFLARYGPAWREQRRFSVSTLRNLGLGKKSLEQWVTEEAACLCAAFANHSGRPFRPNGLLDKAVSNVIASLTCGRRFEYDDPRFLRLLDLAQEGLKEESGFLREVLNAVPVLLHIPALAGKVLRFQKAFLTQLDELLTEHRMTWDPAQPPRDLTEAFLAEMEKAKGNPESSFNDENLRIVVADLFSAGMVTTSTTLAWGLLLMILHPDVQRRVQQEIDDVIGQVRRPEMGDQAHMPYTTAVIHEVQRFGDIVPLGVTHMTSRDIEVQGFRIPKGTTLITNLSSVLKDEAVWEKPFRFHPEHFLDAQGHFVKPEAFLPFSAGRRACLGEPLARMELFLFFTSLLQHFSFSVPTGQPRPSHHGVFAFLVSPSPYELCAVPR

| Structure (SMILES) | Potency [1] | Potency [2] | Potency [3] | Potency [4] | Potency [5] | Potency [6] | Potency [7] | Potency [8] | Potency [9] | Potency [10] | Potency [11] | outcome [12] | Potency [13] | Potency [14] | Potency [15] | max activation [16] |
| --- | --- | --- | --- | --- | --- | --- | --- | --- | --- | --- | --- | --- | --- | --- | --- | --- |
| CCOC(=O)c1ccccc1OC | inactive | inactive | inactive | inactive | inactive | inactive | 79.6 µM (active) | inactive | 35.6 µM (active) | inactive | inactive | – | – | – | – | – |
| Brc1cc(-c2ccc(Br)c(Br)c2Br)cc(Br)c1Br | inactive | inactive | inactive | – | 30.2 µM (active) | inactive | 39.3 µM (active) | inactive | – | inactive | inactive | inactive | inactive | – | – | – |
| CC(=O)[C@H]1CC[C@H]2[C@@H]3C=CC4=CC(=O)CC[C@@]4(C)[C@@H]3CC[C@]12C | inactive | inactive | inactive | – | 26.6 µM (active) | – | 2.75 µM (active) | 38.9 µM (active) | inactive | inactive | inactive | inactive | inactive | inactive | inactive | – |
| CCOCCn1c(C2CCN(CCc3ccc(C(C)(C)C(=O)O)cc3)CC2)nc2ccccc21 | inactive | inactive | inactive | inactive | inactive | inactive | inactive | inactive | – | – | inactive | – | inactive | – | – | – |
| O=C(CCCCCCC(=O)Nc1ccccc1)NO | inactive | 8.41 µM (active) | 4.22 µM (active) | 13.3 µM (active) | 7.5 µM (active) | 5.49 µM (active) | 7.76 µM (active) | – | 12.9 µM (active) | inactive | inactive | – | – | inactive | inactive | -13.8% |
| Cc1ccc(S(=O)(=O)NC2CCCCC2)cc1 | inactive | inactive | inactive | – | 27.1 µM (active) | inactive | 6.28 µM (active) | 22.3 µM (active) | – | inactive | 17.7 µM (active) | inactive | inactive | – | – | – |
| Nc1nc(Cl)nc2c1ncn2[C@@H]1O[C@H](CO)[C@@H](O)[C@@H]1F | inactive | inactive | inactive | – | 0.531 µM (active) | inactive | inactive | inactive | inactive | inactive | inactive | inactive | inactive | – | 1 µM (active) | -7.37% |
| CCC(C)=O | inactive | inactive | inactive | – | inactive | inactive | inactive | inactive | – | inactive | inactive | inactive | inactive | – | – | – |
| CC(=O)Oc1ccc2c(c1)CC[C@@H]1[C@@H]2CC[C@]2(C)[C@@H](O)CC[C@@H]12 | inactive | inactive | inactive | – | 26.6 µM (active) | – | 24.5 µM (active) | inactive | – | inactive | inactive | inactive | inactive | inactive | – | -1.91% |
| O=[N+]([O-])c1cccc(S(=O)(=O)NCCNS(=O)(=O)c2cccc([N+](=O)[O-])c2)c1 | inactive | inactive | inactive | – | 13.3 µM (active) | – | 3.09 µM (active) | 8.71 µM (active) | inactive | – | – | inactive | inactive | 7.94 µM (active) | 14.1 µM (active) | – |
| CCCCCC=CCC=CCCCCCCCC(=O)OCC | inactive | inactive | inactive | – | 29.8 µM (active) | inactive | 21.9 µM (active) | 15.5 µM (active) | 27.5 µM (active) | – | – | inactive | inactive | inactive | inactive | -2.8% |
| O=C(N[C@@H](c1ccccc1)[C@@H]1CCCCN1)c1cccc(C(F)(F)F)c1Cl | inactive | 54.5 µM (active) | 54.5 µM (active) | – | – | – | 17.8 µM (active) | 63.3 µM (active) | inactive | – | 1.59 µM (active) | – | – | – | – | – |

From PubChem BioAssay (Tox21)
